Experimental data: PubChem BioAssay AID588855 (National Center for Advancing Translational Sciences (NCATS), 2011)
The campaign covered roughly 410,000 compounds. About 5,000 (1.2%) were called active. Where a call stands in place of a potency, no number is given. Not shown: some 13% with an inconclusive outcome. The call rests on the fitted dose curve; in most records, active means well fitted inhibition curve with a large enough effect; inconclusive means small, poorly fitted or top-dose-only effect; inactive means no such curve, though single readings can be large or run the other way. Many of the other results were omitted from the sample, so actives are more common in it than they were.
Potency means the concentration at half of the fitted maximal effect.

Test: qHTS for Inhibitors of TGF-b; further: nearly all actives have a fitted effect of over 65% in size
Conditions: HepG2 CAGA-GFP TGF-b/SMAD3 reporter, GFP fluorescence, 18 h, TGF-beta stimulated, 500 pg/mL final; series mostly up to 46.1 µM
In short: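 Read-out: total well GFP (ex488/em500-530) summed from mean per-cell fluorescence. Cells: HEPG2 CAGA-GFP, 1% FBS DMEM, 18 h at 37 degrees C with 500 pg/mL final TGF-beta. Unstimulated wells served as the full-inhibition control; stimulated DMSO wells = 0%.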
For `COc1ccc(S(=O)(=O)n2nc(C)c(S(=O)(=O)N3CCCCCC3)c2C)cc1`, the Potency was “inactive”. With `CCOc1ccc(N(CC)S(=O)(=O)N2CCCC(C(=O)Nc3ccc(C(C)=O)cc3)C2)cc1` (configuration not stated) the Potency was “inactive”. In the case of `COc1ccc(CN2C(=O)C(CC(=O)NCc3cccc4ccccc34)CC(C(=O)N3CCOCC3)=C2C)cc1` (configuration not stated), the Potency is reported as “inactive”. With `Cc1nc2ccn(Cc3cccnc3)c(=O)c2cc1C(=O)N1CCN(c2ccccc2F)CC1` the Potency was “inactive”. For `COc1ccc(OC)c(CCNC(=O)CCCn2c(=O)c3cccn3c3cccnc32)c1`, the Potency was “inactive”. In the case of `Cc1c(C)n(Cc2ccc(Cl)cc2)c2ccc(C(=O)N3CCN(c4ccccc4F)CC3)cc12`, the Potency is reported as “inactive”. With `O=C(Nc1ccc([N+](=O)[O-])cc1)c1cnn2c1NC(=C1CC1)C=C2C(F)F` the Potency was “inactive”. With `CC1(C)Cc2ccccc2-c2c[nH]c(=O)n21` the Potency was “inactive”. In the case of `CCOc1ccc(N(Cc2ccccc2)C(=O)c2nc(S(C)(=O)=O)ncc2Cl)cc1`, the Potency is reported as 3.98 µM (active). For `COc1cc(SC#N)ccc1N=Cc1c(C)[nH]n(-c2ccc(C)cc2)c1=O`, the Potency was 10 µM (active). With `Cc1ccc(-n2nc(C)c3c(C)cc(=O)n(CC(=O)Nc4ccc(C(C)C)cc4)c32)cc1` the Potency was “inactive”. In the case of `CCOC(=O)c1c(S(=O)(=O)N2CCC(C(=O)NCc3ccccc3OC)CC2)c(C)n(C)c1C`, the Potency is reported as “inactive”. For `O=C(NCCN1CCOCC1)c1cc(Sc2cccc(Cl)c2)nc2ccccc12`, the Potency was “inactive”. For `CCc1ccc(NC(=O)CCS(=O)(=O)c2cc3c(cc2Cl)NC(=O)CO3)cc1`, the Potency was “inactive”. With `CCOC(=O)c1ccc(N2C(=O)c3n[nH]c(C)c3C2c2ccc(O)c(OC)c2)cc1` (configuration not stated) the Potency was 11.2 µM (active). With `Cc1cc(C)cc(NC(=O)CCCc2nc(-c3ccccc3Cl)no2)c1` the Potency was “inactive”. For `Cc1ccc(N2CCN(S(=O)(=O)c3ccc(F)cc3)CC2)c(C)c1`, the Potency was “inactive”. For `COc1ccc(CNC(=O)c2cc3c(s2)-c2ccccc2OC3)cc1`, the Potency was “inactive”. For `COc1ccc(-c2nc3sc(CCNC(=O)C(C)(C)C)c(C)n3n2)cc1`, the Potency was “inactive”. In the case of `C=COC(=O)N1CCN(/[N+]([O-])=N/Oc2ccc([N+](=O)[O-])cc2[N+](=O)[O-])CC1`, the Potency is reported as 10 µM (active). For `Cc1nc2cc(C(F)(F)F)ccc2n1CCNc1nc(-c2cc(Cl)c(N)c(Cl)c2)cs1`, the Potency was 11.2 µM (active). In the case of `Cc1ccc(-n2c(SCC(=O)c3ccccc3)nc3c([nH]c4ccccc43)c2=O)cc1`, the Potency is reported as “inactive”. With `C(=Nc1ccc(/C=C/c2ccnc3ccccc23)cc1)c1cc2c3c(c1)CCCN3CCC2` the Potency was “inactive”. For `COc1cccc(CNc2nc(NCc3ccccc3OC)nc3ccsc23)c1`, the Potency was 10 µM (active). With `COc1cc(NC(=O)c2noc3c2CSc2ccccc2-3)cc(OC)c1OC` the Potency was “inactive”. For `CCOC(=O)c1ccc(NC(=O)c2c(NCc3cccs3)sc3c2CCCC3)cc1`, the Potency was “inactive”. In the case of `CCN1CCN(c2nc(Nc3cccc(F)c3)nc(N)c2[N+](=O)[O-])CC1`, the Potency is reported as “inactive”. In the case of `CCOC(=O)c1ccc(-c2ccc(/C=C(\C#N)C(=O)Nc3ccc(C)cc3)o2)cc1`, the Potency is reported as “inactive”. In the case of `CN(c1ccccc1)S(=O)(=O)c1cc(C(=O)Nc2nc3ccccc3[nH]2)ccc1Cl`, the Potency is reported as “inactive”. For `COc1ccc(CNC(=O)c2cc3c(=O)[nH]c4ccc(C)cc4c3s2)c(OC)c1`, the Potency was “inactive”. With `CCc1nc2c(OCc3ccc(C(=O)OC)cc3)cccn2c1N(C)C(=O)C(C)C` the Potency was “inactive”. With `COc1ccc(S(=O)(=O)c2c(Nc3cccc(Cl)c3)sc(C(=O)c3ccccc3)c2N)cc1` the Potency was “inactive”. In the case of `COCCNC(=O)c1ccc2c(c1)N=C(C)c1cc(C)ccc1S2`, the Potency is reported as 2 µM (active). In the case of `Cc1ccccc1Cn1c2ccccc2c2cnn(CC(=O)NCc3ccco3)c(=O)c21`, the Potency is reported as “inactive”. For `Cc1ccc(C)c(N2CCN(C(c3ccccc3)c3nnc(-c4ccccc4)o3)CC2)c1` (configuration not stated), the Potency was “inactive”. In the case of `O=S(=O)([N-]c1nc2ccccc2nc1-[n+]1ccc(Cc2ccccc2)cc1)c1ccc(Br)s1`, the Potency is reported as 2.82 µM (active). For `O=C(CSc1nc(=O)[nH]c2c1CCCC2)Nc1cc(C(F)(F)F)ccc1Cl`, the Potency was “inactive”. In the case of `COc1ccccc1C(=O)Nc1ccc(Nc2ccccc2)cc1`, the Potency is reported as “inactive”. With `COc1ccc(CCNC(=O)COC(=O)Cc2cc(OC)c(OC)c(OC)c2)cc1` the Potency was “inactive”. For `O=S(=O)(NCCS(=O)(=O)N1CCN(c2ccccc2)CC1)c1ccc(Cl)cc1`, the Potency was “inactive”. In the case of `COc1ccccc1CNC(=O)C(=O)NCC(c1cccs1)S(=O)(=O)c1cccs1` (configuration not stated), the Potency is reported as “inactive”. For `CCN(C(=O)Cn1cc(S(=O)(=O)N2CCN(c3ccccc3F)CC2)c2ccccc2c1=O)c1ccc(C)c(C)c1`, the Potency was “inactive”. For `Cc1ccc(C=O)cc1Cl`, the Potency was “inactive”. For `CN(C)C(=O)c1cccc(-c2cnc3sc(NCc4ccc5c(c4)OCO5)nn23)c1`, the Potency was 10 µM (active). For `CCOC(=O)CNC(=O)c1cc2c(=O)n3cccc(C)c3nc2s1`, the Potency was “inactive”. In the case of `COc1ccc(CCNC(=O)C(=O)NCC(c2ccco2)S(=O)(=O)c2cccs2)cc1OC` (configuration not stated), the Potency is reported as “inactive”. With `Cc1ccc(-c2nc(S(=O)(=O)c3ccc(C)cc3)c(N3CCCCCC3)o2)cc1` the Potency was “inactive”. With `COc1ccccc1-n1nnnc1SCC(=O)NC(=O)Cc1ccccc1` the Potency was “inactive”. For `CCOc1ccc(NC(=O)CCc2c(C)nn(-c3ccc(N4CCCC4)nn3)c2C)cc1`, the Potency was “inactive”. With `CCN1CCC(O)(/C=C/c2ccc(C)cc2)C(C(=O)/C=C/c2ccc(C)cc2)C1` (configuration not stated) the Potency was 11.2 µM (active). For `CCOc1cc(C2C(C(=O)c3ccco3)=C(O)C(=O)N2Cc2ccccc2)ccc1O` (configuration not stated), the Potency was “inactive”. With `CC1(C(=O)Nc2cccc3c2CCCC3)CCN1C(=O)CCc1ccc(Cl)cc1Cl` (configuration not stated) the Potency was 12.6 µM (active). For `O=C(NCCCN1CCCCC1)c1ccc2c(c1)NC(=O)C(N1CCOCC1)S2` (configuration not stated), the Potency was “inactive”. In the case of `Clc1ccc2c(c1)C1=C(C(c3ccncc3)O2)C(c2ccc(Br)cc2)n2ncnc2N1` (configuration not stated), the Potency is reported as 3.98 µM (active). In the case of `Cn1c(=O)c2sccc2n2c(CCC(=O)NCc3ccccc3Cl)nnc12`, the Potency is reported as “inactive”. In the case of `CSc1ccccc1NC(=O)CCS(=O)(=O)c1nc(-c2cccs2)cc(C(F)(F)F)n1`, the Potency is reported as “inactive”. For `CCOC(=O)c1sc(NC(=O)/C=C/c2ccc(C(C)C)cc2)c(C(=O)OCC)c1C`, the Potency was “inactive”. With `Cc1ccccc1CNC(=O)CSc1nnc(C)c2c(C)n(-c3ccccc3)nc12` the Potency was “inactive”. With `COc1ccccc1-c1cc(C(F)(F)F)nc(S(=O)(=O)CCCC(=O)Nc2ccc(F)cc2F)n1` the Potency was 3.98 µM (active). For `COC(=O)c1ccc(OC)c(Cn2c(=O)n(Cc3ccccc3)c(=O)c3c2c2cc(OC)ccc2n3C)c1`, the Potency was “inactive”. In the case of `Cn1c(N)c(C(=O)COC(=O)/C=C/c2cccc(C(F)(F)F)c2)c(=O)n(C)c1=O`, the Potency is reported as “inactive”. In the case of `Cc1cc(C)cc(NS(=O)(=O)c2ccc(Oc3ncc(C(F)(F)F)cc3Cl)cc2)c1`, the Potency is reported as 12.6 µM (active). For `N#C/C=C/N1CCN(Cc2ccc3c(c2)OCO3)CC1`, the Potency was “inactive”. With `CCOC(=O)c1ccc(NC(=O)CC2C(=O)N(c3ccccc3)C(=O)N2Cc2cccs2)cc1` (configuration not stated) the Potency was “inactive”. For `Cc1ccc(C=O)c([B-](F)(F)F)c1`, the Potency was “inactive”. With `O=C(COc1ccccc1C(=O)Nc1ccccc1)Nc1cccc(F)c1` the Potency was “inactive”. With `Cc1ccc(C(=O)/C=C/Nc2ccc(S(=O)(=O)Nc3onc(C)c3C)cc2)cc1` the Potency was “inactive”. In the case of `CCNC(=O)c1cc2n(n1)CCCN(Cc1ccc(C)cc1)C2=O`, the Potency is reported as “inactive”. In the case of `CCc1cccc(NC(=O)Cn2nc(CC)n3c(cc4cc(C)ccc43)c2=O)c1`, the Potency is reported as “inactive”. For `COc1ccccc1Nc1c2c(nc3ccc(NC(=O)/C=C/c4cc(OC)c(OC)c(OC)c4)cc13)CCCC2`, the Potency was 4.47 µM (active). For `O=S(=O)(c1ccccc1)N1CCc2ccccc21`, the Potency was “inactive”. With `Cc1ccc(NC(=O)CSc2nc3ccccc3c3nc(CCn4cncc4C)nn23)cc1F` the Potency was “inactive”. For `Cc1cccc(C(=O)NC(=S)N(C)C2CCCCC2)c1`, the Potency was “inactive”. For `COc1cc(OC)c(NC(=O)c2cnc(N3CCCC3)nc2C)cc1Cl`, the Potency was “inactive”. With `CCOC(=O)c1cccc(NS(=O)(=O)c2cn(C)c(C)n2)c1` the Potency was “inactive”. With `CN1C(=O)c2[nH]nc(-c3ccc(F)cc3)c2C1c1ccccn1` (configuration not stated) the Potency was “inactive”. With `COc1ccc(CCNCc2c(C(=O)O)c(C)n(Cc3cccc(C)c3)c2C)cc1OC` the Potency was “inactive”. In the case of `O=C1CCCC2=C1C(c1cccs1)CC(=O)N2c1ccc(F)cc1` (configuration not stated), the Potency is reported as “inactive”. With `COc1ccc(CN2CCC(=O)c3ccccc3S2(=O)=O)cc1` the Potency was “inactive”. With `O=C(Nc1ccccc1Cl)/C(Cl)=C(\Cl)S(=O)c1ccccc1` (configuration not stated) the Potency was 2.24 µM (active). For `CCOc1cc(C2C(C(=O)Nc3ccc(OC)cc3)=C(C)Nc3nc(SC)nn32)ccc1O` (configuration not stated), the Potency was “inactive”. In the case of `Cc1nn(CC(=O)NCCc2ccccc2)c(=O)c2c1sc1ccccc12`, the Potency is reported as “inactive”. For `Cc1ccc(CCNC(=O)Cn2c(-c3cccs3)cc3cc(F)ccc32)cc1`, the Potency was “inactive”. In the case of `COc1ccccc1NC(=S)NC(=O)C(C)C`, the Potency is reported as “inactive”. In the case of `COc1cccc(N2CC(NC(=O)/C=C\c3ccccc3)CC2=O)c1` (configuration not stated), the Potency is reported as “inactive”. For `COc1cccc(CNC(=O)C(NS(=O)(=O)c2ccc3nc(C)sc3c2)C(C)C)c1` (configuration not stated), the Potency was “inactive”. With `Cc1ccc(OCCOc2cccc(/C=N/NC(N)=O)c2)cc1` the Potency was “inactive”. For `COc1ccc(-c2onc(C)c2C)cc1S(=O)(=O)NCCc1ccccc1`, the Potency was “inactive”. In the case of `CSc1ccc(C2c3c(oc4ccccc4c3=O)C(=O)N2CCCN2CCOCC2)cc1` (configuration not stated), the Potency is reported as “inactive”. In the case of `Cc1ccc(-c2cn3c(n2)sc2cc(C(=O)NCCCc4ccccc4)ccc23)cc1`, the Potency is reported as “inactive”. In the case of `COc1ccc2c(c1)c(=Cc1ccc(N(C)C)cc1)c1cc(-c3ccccc3)[n+](C)n12`, the Potency is reported as 5.01 µM (active). With `CCOc1ccc(NC(=O)c2c(NC(=O)Cc3ccccc3)sc3c2CCCCC3)cc1` the Potency was “inactive”. With `COc1ccc(C2NC(=O)N(C)C3=C2C(=O)N(c2ccc(C(=O)O)cc2)C3)cc1` (configuration not stated) the Potency was “inactive”. For `Cc1cccc(CN2CCN(C3CN(Cc4ccccc4)S(=O)(=O)C3)CC2)c1` (configuration not stated), the Potency was “inactive”. With `CCn1c(=O)c(=O)n(CC)c2cc(S(=O)(=O)N3CCc4ccccc43)ccc21` the Potency was “inactive”. In the case of `Cc1onc(-c2c(F)cccc2Cl)c1C(=O)Nc1cccc(S(=O)(=O)N2CCCCC2)c1`, the Potency is reported as “inactive”. For `Cc1cccc(N2CCN(C(=O)c3cnc(N4CCCC4)nc3C)CC2)c1C`, the Potency was “inactive”.
